# Assay results reported in PMC11062922 (Nature Chemical Biology, 2023).
# Read-outs that look alike come from different tables or passages of the source.
# Assays:
# SIK2 = details: read-out: apparent Kd, n = 1
# STK3 = details: read-out: apparent Kd, n = 1
substance,measurement,setting,value
Lestaurtinib,potency estimated from few doses,"SIK2; compound concentrations:100 nM and 1000 nM (sheet 'Lestaurtinib' of Supplementary Table 1),run:Lestaurtinib_02584_R3,Plate:MR017",53.4 nM
same,potency estimated from few doses,"SIK2; compound concentrations:100 nM and 1000 nM (sheet 'Lestaurtinib' of Supplementary Table 1),run:Lestaurtinib_02601_R2,Plate:MR018",94.3 nM
same,potency estimated from few doses,"SIK2; compound concentrations:100 nM and 1000 nM (sheet 'Lestaurtinib' of Supplementary Table 1),run:Lestaurtinib_02601_R3,Plate:MR018",40.2 nM
same,potency estimated from few doses,"SIK2; compound concentrations:100 nM and 1000 nM (sheet 'Lestaurtinib' of Supplementary Table 1),run:Lestaurtinib_02606_R1,Plate:MR019",51.2 nM
same,potency estimated from few doses,"SIK2; compound concentrations:100 nM and 1000 nM (sheet 'Lestaurtinib' of Supplementary Table 1),run:Lestaurtinib_02606_R2,Plate:MR019",45.6 nM
same,potency estimated from few doses,"SIK2; compound concentrations:100 nM and 1000 nM (sheet 'Lestaurtinib' of Supplementary Table 1),run:Lestaurtinib_02624_R1,Plate:MR020",51.5 nM
same,potency estimated from few doses,"SIK2; compound concentrations:100 nM and 1000 nM (sheet 'Lestaurtinib' of Supplementary Table 1),run:Lestaurtinib_02624_R2,Plate:MR020",49.5 nM
same,potency estimated from few doses,"SIK2; compound concentrations:100 nM and 1000 nM (sheet 'Lestaurtinib' of Supplementary Table 1),run:Lestaurtinib_02624_R3,Plate:MR020",46.5 nM
same,potency estimated from few doses,"SIK2; compound concentrations:100 nM and 1000 nM (sheet 'Lestaurtinib' of Supplementary Table 1),run:Lestaurtinib_02724_R1,Plate:MR021",73.9 nM
same,potency estimated from few doses,"SIK2; compound concentrations:100 nM and 1000 nM (sheet 'Lestaurtinib' of Supplementary Table 1),run:Lestaurtinib_02724_R2,Plate:MR021",44.8 nM
same,potency estimated from few doses,"SIK2; compound concentrations:100 nM and 1000 nM (sheet 'Lestaurtinib' of Supplementary Table 1),run:Lestaurtinib_02724_R3,Plate:MR021",50.5 nM
same,potency estimated from few doses,"SIK2; compound concentrations:100 nM and 1000 nM (sheet 'Lestaurtinib' of Supplementary Table 1),run:Lestaurtinib_02741_R1,Plate:MR023",57.2 nM
same,potency estimated from few doses,"SIK2; compound concentrations:100 nM and 1000 nM (sheet 'Lestaurtinib' of Supplementary Table 1),run:Lestaurtinib_02741_R2,Plate:MR023",71.3 nM
same,potency estimated from few doses,"SIK2; compound concentrations:100 nM and 1000 nM (sheet 'Lestaurtinib' of Supplementary Table 1),run:Lestaurtinib_02741_R3,Plate:MR023",54.5 nM
same,potency estimated from few doses,"SIK2; compound concentrations:100 nM and 1000 nM (sheet 'Lestaurtinib' of Supplementary Table 1),run:Lestaurtinib_02748_R1,Plate:MR024",48.8 nM
same,potency estimated from few doses,"SIK2; compound concentrations:100 nM and 1000 nM (sheet 'Lestaurtinib' of Supplementary Table 1),run:Lestaurtinib_02748_R2,Plate:MR024",56.4 nM
same,potency estimated from few doses,"SIK2; compound concentrations:100 nM and 1000 nM (sheet 'Lestaurtinib' of Supplementary Table 1),run:Lestaurtinib_02748_R3,Plate:MR024",51.6 nM
same,potency estimated from few doses,"SIK2; compound concentrations:100 nM and 1000 nM (sheet 'Lestaurtinib' of Supplementary Table 1),run:Lestaurtinib_02752_R2,Plate:MR025",56 nM
same,potency estimated from few doses,"SIK2; compound concentrations:100 nM and 1000 nM (sheet 'Lestaurtinib' of Supplementary Table 1),run:Lestaurtinib_02752_R3,Plate:MR025",56 nM
same,potency estimated from few doses,"SIK2; compound concentrations:100 nM and 1000 nM (sheet 'Lestaurtinib' of Supplementary Table 1),run:Lestaurtinib_02765_R1,Plate:MR026",49.7 nM
same,potency estimated from few doses,"SIK2; compound concentrations:100 nM and 1000 nM (sheet 'Lestaurtinib' of Supplementary Table 1),run:Lestaurtinib_02765_R2,Plate:MR026",91.3 nM
same,potency estimated from few doses,"SIK2; compound concentrations:100 nM and 1000 nM (sheet 'Lestaurtinib' of Supplementary Table 1),run:Lestaurtinib_02766_R1,Plate:MR027",43.3 nM
same,potency estimated from few doses,"SIK2; compound concentrations:100 nM and 1000 nM (sheet 'Lestaurtinib' of Supplementary Table 1),run:Lestaurtinib_02766_R2,Plate:MR027",26.9 nM
same,potency estimated from few doses,"SIK2; compound concentrations:100 nM and 1000 nM (sheet 'Lestaurtinib' of Supplementary Table 1),run:Lestaurtinib_02768_R2,Plate:MR028",45.1 nM
same,potency estimated from few doses,"SIK2; compound concentrations:100 nM and 1000 nM (sheet 'Lestaurtinib' of Supplementary Table 1),run:Lestaurtinib_02768_R3,Plate:MR028",47.4 nM
same,potency estimated from few doses,"SIK2; compound concentrations:100 nM and 1000 nM (sheet 'Lestaurtinib' of Supplementary Table 1),run:Lestaurtinib_02795_R1,Plate:MR022",59.7 nM
same,potency estimated from few doses,"SIK2; compound concentrations:100 nM and 1000 nM (sheet 'Lestaurtinib' of Supplementary Table 1),run:Lestaurtinib_02795_R2,Plate:MR022",62.3 nM
same,potency estimated from few doses,"SIK2; compound concentrations:100 nM and 1000 nM (sheet 'Lestaurtinib' of Supplementary Table 1),run:Lestaurtinib_02795_R3,Plate:MR022",165 nM
same,potency estimated from few doses,"SIK2; compound concentrations:100 nM and 1000 nM (sheet 'Lestaurtinib' of Supplementary Table 1),run:Lestaurtinib_02802_R1,Plate:MR029",49.8 nM
same,potency estimated from few doses,"SIK2; compound concentrations:100 nM and 1000 nM (sheet 'Lestaurtinib' of Supplementary Table 1),run:Lestaurtinib_02802_R2,Plate:MR029",52.5 nM
same,potency estimated from few doses,"SIK2; compound concentrations:100 nM and 1000 nM (sheet 'Lestaurtinib' of Supplementary Table 1),run:Lestaurtinib_02802_R3,Plate:MR029",25.3 nM
same,potency estimated from few doses,"SIK2; compound concentrations:100 nM and 1000 nM (sheet 'Lestaurtinib' of Supplementary Table 1),run:Lestaurtinib_02896_R2,Plate:MR030",44.8 nM
same,potency estimated from few doses,"SIK2; compound concentrations:100 nM and 1000 nM (sheet 'Lestaurtinib' of Supplementary Table 1),run:Lestaurtinib_03172_R1,Plate:MR031",46.2 nM
same,potency estimated from few doses,"SIK2; compound concentrations:100 nM and 1000 nM (sheet 'Lestaurtinib' of Supplementary Table 1),run:Lestaurtinib_03172_R2,Plate:MR031",51.4 nM
same,potency estimated from few doses,"SIK2; compound concentrations:100 nM and 1000 nM (sheet 'Lestaurtinib' of Supplementary Table 1),run:Lestaurtinib_03172_R3,Plate:MR031",49.5 nM
same,potency estimated from few doses,"SIK2; compound concentrations:100 nM and 1000 nM (sheet 'Lestaurtinib' of Supplementary Table 1),run:Lestaurtinib_03252_R2,Plate:MR032",34.3 nM
same,potency estimated from few doses,"SIK2; compound concentrations:100 nM and 1000 nM (sheet 'Lestaurtinib' of Supplementary Table 1),run:Lestaurtinib_03260_R1,Plate:MR033",77.2 nM
same,potency estimated from few doses,"SIK2; compound concentrations:100 nM and 1000 nM (sheet 'Lestaurtinib' of Supplementary Table 1),run:Lestaurtinib_03260_R3,Plate:MR033",54.9 nM
same,potency estimated from few doses,"STK3; compound concentrations:100 nM and 1000 nM (sheet 'Lestaurtinib' of Supplementary Table 1),run:Lestaurtinib_02339_R1,Plate:MR001",36.6 nM
same,potency estimated from few doses,"STK3; compound concentrations:100 nM and 1000 nM (sheet 'Lestaurtinib' of Supplementary Table 1),run:Lestaurtinib_02339_R2,Plate:MR001",36.6 nM
same,potency estimated from few doses,"STK3; compound concentrations:100 nM and 1000 nM (sheet 'Lestaurtinib' of Supplementary Table 1),run:Lestaurtinib_02364_R1,Plate:MR002",36.5 nM
same,potency estimated from few doses,"STK3; compound concentrations:100 nM and 1000 nM (sheet 'Lestaurtinib' of Supplementary Table 1),run:Lestaurtinib_02364_R3,Plate:MR002",51.5 nM
